Experimental data reported in ChEMBL document CHEMBL3988442, “University of Dundee, Small-Polar-MMV Screening Library” (2021).
Hit rate of the full screen: of about 85,000 compounds, about 440 (0.52%) showed an effect of 50% or more. Many of the other results were omitted from the sample, so strong results are more common in it than they were.

Assay: In vitro enzyme assay to detect hydrolysis of chlorophenol red-beta-D-[…] directly proportional to the number of Toxoplasma stably expressing beta-galactosidase
Assay type: functional, organism-based, Toxoplasma gondii
Parameters: scale not given: in the data most compounds retested in dose-response had high values

Row | Structure (SMILES) | Percent Effect (50 µM) [%] | Percent Effect (10 µM) [%]
1 | CC(C)C(=O)N1CCN(CCc2ccccn2)CC1 | -1.569 | 
2 | NCc1cc(Br)c2c(c1)OCO2 | 33.59 | 
3 | CNC(=O)c1cccc(NC(C)C(=O)NCC(C)C)c1 (stereo unspecified) | -5.14 | 
4 | NCc1cc2c([nH]c1=O)CCC2 | 5.937 | 
5 | CSCc1nnc(SCC(=O)NC2(C#N)CCCC2)o1 | 9.959 | 
6 | CCNc1nc(-c2cccnc2)c(-c2ccnc(NCCO)n2)s1 |  | 32.17
7 | OC[C@@H]1CCCN1Cc1ccc(F)c2cccnc12 | 78.15 | 
8 | COc1cc(-c2cnnc(NCCCOC(C)C)n2)cc(OC)c1OC |  | 4.137
9 | NCc1cccc(-c2ccccn2)n1 | 73.75 | 
10 | CSCC(CCO)NC(=O)c1cccc(Cl)c1F (stereo unspecified) |  | -4.915
11 | O=C(NCc1c[nH]nn1)C1(Cc2ccccc2)CCC1 | -1.868 | 
12 | CC(C)CCC(=O)N1CCNCC1 | -1.153 | 
13 | COCC(C)(CCO)NCc1c(C)noc1C (stereo unspecified) | -23.44 | 
14 | CN(C)c1ncccc1CNC(=O)c1ccoc1 | -3.271 | 
15 | CNC(=O)c1cccc(NCc2nc(C)cs2)n1 | -1.003 | 
16 | O=C(COc1ccccc1)NCCn1ccnc1 | -5.476 | 
17 | CN(Cc1ccccc1)C(=O)CN1CCCC(Cn2cncn2)C1 (stereo unspecified) |  | -36.27
18 | NC(=O)Cn1cc(NC(=O)N2CCCC(O)C2)cn1 (stereo unspecified) |  | -5.248
19 | c1ccc(COCc2nc(C3CCCNC3)no2)cc1 (stereo unspecified) | -2.705 | 
20 | CCC1(CN)OCCc2ccccc21 (stereo unspecified) | 4.501 | 
21 | Oc1cc(CCC2CCCCN2)cc(-c2ccncc2)c1 (stereo unspecified) |  | -0.7663
22 | Clc1ccccc1C1(c2ccnc(-c3ccncc3)n2)CCNCC1 |  | 16.95
23 | NCc1ccc(OCC(F)F)cc1 | -2.459 | 
24 | COCCN(C)Cc1ccnc(N)c1 | -7.11 | 
25 | COc1cccc(CC(=O)N2CCNC(=O)C2)c1 | 4.575 | 

Row | Structure (SMILES) | Percent Effect (50 µM) [%] | Percent Effect (10 µM) [%]
26 | CN(C)CCCNCCC(Cc1ccccc1)C1CCOC(C)(C)C1.O=C(O)C(=O)O (stereo unspecified) |  | 77.21
27 | CN1CCCN(C(=O)c2ccc(N(C)C)cc2F)CC1 | -3.403 | 
28 | CNCC1CCN(C(=O)Nc2ccccc2)CC1 | -5.234 | 
29 | CCOc1ncccc1C(=O)N1CCC(COC)C1 (stereo unspecified) | -5.58 | 
30 | CC(C)OCCOCC(O)CN(C)Cc1cccnc1 (stereo unspecified) | -1.887 | 
31 | Cc1nc(-n2nc(C3CC3)cc2NC(=O)C(C)C)[nH]c(=O)c1C |  | 79.17
32 | NC(=O)N1CCCCCC1C1CCNCC1 (stereo unspecified) | 99.53 | 
33 | CCOCCCNC(=O)c1nnn(Cc2ccccc2)c1OC |  | 43.16
34 | COc1cc(CN)ccc1OCC(N)=O | 19.26 | 
35 | NS(=O)(=O)c1ccc(Sc2ccc(F)cc2F)nc1 | -8.713 | 
36 | COCCNC(=O)c1cn(CC2CCCNC2)nn1 (stereo unspecified) | -4.648 | 
37 | CC(C)n1cc(S(=O)(=O)N2CCCCC2)cn1 |  | 1.913
38 | O=C(NCCCN1CCCC1=O)c1ccc(-n2ccc3ccccc32)s1 |  | 17.83
39 | CCN(CC(=O)NC)C(=O)C(C)SC (stereo unspecified) | 23.69 | 
40 | C1Cc2nc(CCNc3nc(C4CC4)nc4c3CCNCC4)sc2C1 |  | 77.67
41 | c1cnn(CCCNCCCn2cccn2)c1 | 0.4357 | 
42 | Cc1nn(C)cc1C(C)NC(=O)CNc1ccccc1 (stereo unspecified) | -0.7115 | 
43 | Fc1ccc(CN2CCCC2Cn2cccn2)c2ncccc12 (stereo unspecified) |  | 4.2
44 | CNC(=O)C1CNC1 | 0.513 | 
45 | CCCOc1ccc2ccccc2c1CN1CC[C@@]2(O)CCNC[C@H]2C1 |  | 3.549
46 | CC1CCN(C(=O)Cn2cncc(Br)c2=O)CC1 | 8.773 | 
47 | O=C(NCC(F)(F)F)C1CCN(CC(F)F)CC1 | -5.562 | 
48 | Cc1cc(C2CCCN2)no1 (stereo unspecified) | -6.252 | 
49 | CN(Cc1ccccc1)C1(CN)CCC1 | -8.467 | 
50 | COc1ccc2ccccc2c1CNCC1CCS(=O)(=O)C1.Cl (stereo unspecified) |  | -11.16

Row | Structure (SMILES) | Percent Effect (50 µM) [%] | Percent Effect (10 µM) [%]
51 | O=S(=O)(NCCC(O)c1cccs1)c1ccccc1 (stereo unspecified) |  | 0.7722
52 | NCc1cccc(OCC(F)F)c1 | -2.735 | 
53 | COCCC1CN(C(=O)c2ccc(C)c(F)c2)CCO1 (stereo unspecified) | -2.005 | 
54 | Cc1nc2c(c(NCc3ccc(N)nc3)n1)CCCC2 | 50.4 | 
55 | COCCNC(=O)c1nnn(Cc2ccccc2)c1OC |  | 38.59
56 | CC(C)n1cc(S(=O)(=O)N2CCCCCC2)cn1 |  | 51.25
57 | Cn1nnc2c1C(COCC1CC1)CN(C(=O)Cc1cccs1)C2 (stereo unspecified) |  | 56.28
58 | NCc1ccc(C(=O)N2CCN(C3CC3)C(=O)C2)cc1 | 8.158 | 
59 | NCc1cccc(CN2CCCC2=O)c1 | -4.942 | 
60 | CC1(C)CN(c2nccnc2C#N)CCS1(=O)=O | -1.06 | 
61 | CSCC(=O)N1CCN(Cc2nccn2C)CC1 | 0.586 | 
62 | Cc1ccc(C(CCNCCN(C)C)C2CCOC(C)(C)C2)cc1.O=C(O)C(=O)O (stereo unspecified) |  | 5.223
63 | CCCC(C(=O)OCC)S(N)(=O)=O (stereo unspecified) | -4.644 | 
64 | CNc1ncc2c(n1)CN(C1CC(C)(C)NC(C)(C)C1)C2=O |  | -1.01
65 | Cc1ccccc1CNC(=O)N(C)Cc1nnc[nH]1 | -3.326 | 
66 | CSCc1ccc(C(=O)N(C)Cc2cnccn2)o1 | 98.35 | 
67 | Cc1ccc(S(=O)(=O)NCC2(O)CCOc3ccccc32)s1 (stereo unspecified) |  | 3.665
68 | CCC(OCCO)c1ccccc1 (stereo unspecified) | -3.537 | 
69 | Cc1ccc(F)c(S(=O)(=O)N2C[C@H](C3CC3)[C@@H](N)C2)c1 | 7.08 | 
70 | CN(C)C(=O)CNC(CC(F)(F)F)c1ccc(F)cc1 (stereo unspecified) |  | 4.779
71 | COCCCNc1ccc(Br)cn1 | 6.813 | 
72 | COCCNC(=O)NC(C)CCc1ccc(O)cc1 (stereo unspecified) | -3.348 | 
73 | CS(=O)(=O)N1CCOCC2(CCN(c3ccccn3)C2)C1.O=C(O)C(F)(F)F (stereo unspecified) |  | 93.48
74 | CNC(=O)N1CCCCCC1c1ccncc1 (stereo unspecified) | 14.5 | 
75 | CCNC(=O)CNc1nccc(OC)n1 | 5.07 | 

Row | Structure (SMILES) | Percent Effect (50 µM) [%] | Percent Effect (10 µM) [%]
76 | Cc1ccc(CN2Cc3nnn(C)c3C(COCc3ccccn3)C2)s1.O=C(O)C(F)(F)F.O=C(O)C(F)(F)F (stereo unspecified) |  | 13.37
77 | O=C(NCc1cccnc1)c1cn(CCc2ccccc2)nn1 |  | 7.216
78 | COc1ccc(CC(C)(C#N)NC(C)=O)cc1OC (stereo unspecified) | 14.61 | 
79 | CN(CCOCCO)CCOc1ccc(F)cc1 | 15.3 | 
80 | CNCCCOC(C)C | -2.494 | 
81 | Cc1cc(NCCO)nc(N2CCC(Cc3ccccc3)CC2)c1C#N.O=C(O)C(=O)O |  | 62.98
82 | CCS(=O)(=O)NCCNCc1ccc(Cl)cc1F | -9.661 | 
83 | CCc1c(C)nc(-n2nc(C3CC3)cc2NC(C)=O)[nH]c1=O |  | -1.935
84 | CN1CCCC1CCSCC(=O)Nc1ccccn1 (stereo unspecified) | 5.261 | 
85 | CC(Nc1cccc2c1OCCO2)C(=O)Nc1ccc(S(N)(=O)=O)cc1 (stereo unspecified) |  | 5.712
86 | NCCC(=O)Nc1ccccc1 | 99.48 | 
87 | Cc1cc(C)n(CCC(=O)NC2C=CS(=O)(=O)C2)n1 (stereo unspecified) | -3.643 | 
88 | CCCn1c(N2CCCCC2)nc2c(C)nn(C)c2c1=O |  | 85.32
89 | CC(=O)NC(C(=O)N(C)Cc1cccs1)C(C)C (stereo unspecified) | 4.166 | 
90 | Cc1ccc2c(c1)C(=O)CCCS2(=O)=O | -6.954 | 
91 | CN(C)S(=O)(=O)CCNC1CCCNC1 (stereo unspecified) | 23.13 | 
92 | CC(=O)c1ccc2c(c1)CCC(=O)N2C | 4.842 | 
93 | NC(=O)C1(CNCc2cccc(F)c2)CCOCC1 | -0.9049 | 
94 | CN1CCCC1CCSc1nc(N)c(C#N)cc1C#N (stereo unspecified) | -0.4089 | 
95 | CC(=O)c1ccc(OCC(O)Cn2ccnc2)cc1 (stereo unspecified) | 57.01 | 
96 | Cc1ncc(CN(C)CCO)c2cc(C(=O)c3ccc(Br)cc3)oc12.Cl |  | 15.47
97 | CC(CO)CNC(=O)c1cnc(OC(C)C)c(Cl)c1 (stereo unspecified) | 9.037 | 
98 | CS(=O)(=O)CCN1CCC(C(N)=O)CC1 | 50.58 | 
99 | Cn1cc(CN(C(=O)c2ccc(O)c(Cl)c2)C2CC2)cn1 |  | -12.14
100 | Cc1ccc(CN2CCOC(CCO)C2)c(F)c1 (stereo unspecified) | 1.605 | 

Row | Structure (SMILES) | Percent Effect (50 µM) [%] | Percent Effect (10 µM) [%]
101 | COc1ccc(CC#N)cc1S(C)(=O)=O | 54.15 | 
102 | Cc1cc(NCCCOC(C)C)c2nncn2n1 |  | 73.87
103 | Cc1ncc(CN2CCOC(c3ccc(-c4cc[nH]n4)cn3)C2)s1 (stereo unspecified) |  | -16.2
104 | Cc1c(N)cnn1C1CCOCC1 | -9.55 | 
105 | Cn1ncc2c(NCc3ccccc3CO)ncnc21 | 2.537 | 
106 | CN(C1CCCCC1)S(=O)(=O)NC1CCCCNC1=O (stereo unspecified) | -10.23 | 
107 | CC(C)CCC(=O)N1CCC(C)(CO)C1 (stereo unspecified) | 58.28 | 
108 | Cn1nc(C(=O)N2CCOCC2)c(Br)c1C(F)(F)F | 24.28 | 
109 | CCN(C)C(=O)CNc1ccccc1S(=O)(=O)CC | -2.619 | 
110 | Clc1ccccc1-c1cc(CNc2ncnc3c2CCNCC3)no1 |  | 22.17
111 | NC(=O)CCSc1nc2ncccn2n1 | -6.184 | 
112 | O=C(CCN1C(=O)CCC1=O)Nc1ccc(F)cc1 | 6.107 | 
113 | CC(C)(CO)NCC(O)c1cccc(F)c1 (stereo unspecified) | 95.56 | 
114 | CCNC(=O)C(C)N (stereo unspecified) | -4.292 | 
115 | COC(=O)CCN1CCNC(=O)C1c1cccs1 (stereo unspecified) | -1.577 | 
116 | CC(C)NC(=O)C(C)n1cncn1 (stereo unspecified) | 7.173 | 
117 | CCn1c(NCc2ccccn2)nc2c(C)nn(C)c2c1=O |  | 61.62
118 | Cc1oc(-c2ccoc2)nc1CN1CCCCC1CCc1ccccc1 (stereo unspecified) |  | -14.19
119 | CCN(Cc1ccncc1)c1cc(C2CCNCC2)nc(C)n1 |  | 30.82
120 | CC(=O)Nc1nc2c(s1)CCCC2 | -6.719 | 
121 | CCC(=O)N1CCN(c2ncnc3c(C)nn(C)c23)CC1 |  | 7.071
